# Compounds with a hit are over-represented: about 12% of the library has one in this group of screens.
# Sfp inh – inhibitors of Bacillus subtilis Sfp phosphopantetheinyl transferase. Potency, µM, for the others: largest response in the series, negative = inhibition, hits mostly inhibitors. 310,000 compounds, 3.5% hits. AID 1490. Biochemical Sfp PPTase activity, qHTS;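 further: the enzyme is Sfp with the accession as filed and its product quenches rhodamine fluorescence; 0% = enzyme reaction without inhibitor and -100% = no enzyme wells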
#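 Fluorescence-quenching assay with 15 nM Sfp, 5 uM rhodamine-CoA and 12.5 uM BHQ-2-labelled ybbR peptide in pH 7.6 Hepes/MgCl2 buffer. Enzyme was pre-incubated with compound for 15 min at room temperature. Rate was taken from the 30-min fluorescence change (525/598 nm).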
# BAZ2B block – BAZ2B (human) inhibition | 360,000 compounds, 4.4% hits | Potency, µM (doses to about 114 µM), inactives show at the top dose activity change, negative = inhibition, hits mostly inhibitors | Q9UIF8 | AlphaScreen BAZ2B-H3K14Ac peptide displacement; further: on the % scale 0 is the no-effect control and ±100 the full control effect; nearly all actives have a fitted effect of over 60% in size
#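 BAZ2B (50 nM) with biotin-H3(5-23)K14Ac peptide (50 nM) in PBS pH 7.4, 0.01% Tween-20, preformed 30 min, then compound 30 min at room temperature; top concentration 110uM. AlphaScreen streptavidin donor/nickel chelate acceptor beads (10 ug/mL final), 20 min dark, signal read.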
# L3MBTL1 block – blocks human L3MBTL1. AlphaScreen L3MBTL1–H3K9me1 peptide binding. Potency, µM (top dose mostly 57.1 µM), for the others: at the highest dose activity, negative = inhibition, most hits filed as inhibitors. 230,000 compounds, 0.66% hits. AID 485360; further: on the % scale 0 is the no-effect control and ±100 the full control effect; nearly all actives have a fitted effect of over 60% in size
#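 First, the protein-peptide complex forms for 30 min at room temperature (L3MBTL1 50 nM, biotinylated H3K9me1 peptide 75 nM). Next, compounds are pin-transferred and incubated 30 min. Finally, AlphaScreen beads are added and read after 30 min.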
# HP1b binding inh – HP1-beta chromodomain-methylated histone interaction inhibition. P83916. AlphaScreen HP1-beta / biotin-H3K9me3 peptide binding. Potency, µM (doses to about 114 µM), for the others: top-dose activity change, negative = inhibition, usual class: inhibitors. 390,000 compounds, 0.56% hits; further: nearly all actives have a fitted effect of over 70% in size
# Target sequence (P83916 whole entry, looked up): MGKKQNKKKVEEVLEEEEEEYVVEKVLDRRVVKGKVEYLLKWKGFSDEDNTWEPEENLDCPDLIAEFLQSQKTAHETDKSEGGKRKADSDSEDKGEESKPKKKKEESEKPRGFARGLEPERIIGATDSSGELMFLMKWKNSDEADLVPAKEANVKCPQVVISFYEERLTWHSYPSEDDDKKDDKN
#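 Compound inhibition of the preformed complex between 50 nM HP1-beta and 50 nM biotinylated H3K9me3 peptide was read by AlphaScreen. Buffer was PBS pH 7.4 with 0.01% Tween-20. Incubations ran 30 min at room temperature, with 10 ug/mL donor/acceptor beads.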
# JMJD2A Tudor – blocks the human JMJD2A Tudor domain. AlphaScreen JMJD2A-Tudor / H3K4me3 peptide binding. 390,000 compounds, 4.4% hits. Potency, µM (titrated, usually from 114 µM), inactives show at the top dose activity change, negative = inhibition, usual class: inhibitors. O75164; further: on the % scale 0 is the no-effect control and ±100 the full control effect; nearly all actives have a fitted effect of over 50% in size
# G9a inh – blocks human histone lysine methyltransferase G9a. Q96KQ7. G9a H3K9 monomethylation, AlphaScreen, 2 h. AID 504332. Potency, µM (highest dose often 102 µM), for the others: at the top dose activity, negative = inhibition, actives largely listed as inhibitors. 350,000 compounds, 8.8% hits; further: on the % scale 0 is the no-effect control and ±100 the full control effect; nearly all actives have a fitted effect of over 75% in size
# Target sequence (Q96KQ7 913-1193 limits assumed): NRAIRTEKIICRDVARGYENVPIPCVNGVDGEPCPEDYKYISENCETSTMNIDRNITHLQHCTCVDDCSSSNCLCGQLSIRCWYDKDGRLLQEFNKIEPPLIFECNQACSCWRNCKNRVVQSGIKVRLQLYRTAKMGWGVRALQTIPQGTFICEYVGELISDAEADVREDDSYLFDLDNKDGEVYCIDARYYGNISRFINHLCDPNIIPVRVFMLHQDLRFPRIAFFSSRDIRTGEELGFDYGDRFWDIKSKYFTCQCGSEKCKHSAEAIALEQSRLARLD
#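 Using a bead-based AlphaScreen, monomethylated H3K9 product from 2 h room-temperature reactions (G9a 20 nM, peptide 500 nM, SAM 20 uM) was detected with 0.5 ug/mL rabbit anti-H3K9me1 antibody.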
# The depositor's hits bear a star; ? = inconclusive; . = not tested or not shown; ! = not confirmed by another sample; [ ] = dose if it differs, or a comment. The call rests on the fitted dose curve; in most records, active means well fitted curve in the direction sought with a large enough effect; inconclusive means small, poorly fitted or top-dose-only effect, or another doubt; inactive means no such curve, though single readings can be large; an effect the other way counts as inactive or inconclusive. Potency means the concentration at half of the fitted maximal effect.
SMILES,Sfp inh,BAZ2B block,L3MBTL1 block,HP1b binding inh,JMJD2A Tudor,G9a inh
Cc1ccc(C(C)C)c(OCC(O)CN(C)Cc2ccccc2)c1 (centres undefined),15.1%,-1.3%,.,36.4%,-21.8%,13.2%
N#Cc1ccc(C(=O)OCC(=O)N2CCCCCC2)cc1,.,0.0%,6.5%,6.8%,-9.8%,22.4µM*
O=C(c1ccc(CSc2nc3ccncc3[nH]2)cc1)N1CCN(c2cccc(Cl)c2)CC1,-3.7%,35.5µM*,-22.8%,13.1%,?,44.7µM*
COCCNC(=O)CSc1nc(-c2ccc(F)cc2)[nH]c1-c1ccc(Cl)cc1,.,?,.,-17.3%,-30.1%,-22.6%[59 µM]
Cc1ccc2nc(N3C(=O)C(O)=C(C(=O)c4ccc(C)o4)C3c3ccco3)sc2c1 (centres undefined),.,50.1µM*,?,-11.8%,50.1µM*,?
Cc1ccc2c(c1)nnn2C1CCN(CC(=O)c2ccc(Cl)cc2)CC1,6.1%,-18.7%,8.7%,12.9%,-15.2%,44.7µM*
Brc1cc2c(cc1CN1CCc3ccccc3C1)OCO2,-11.5%,31.9%,.,79.9%,26.8%,-7.8%[2.33 µM]
O=C(CN1CCOCC1)Nc1nc2ccc([N+](=O)[O-])cc2s1,-2.9%,-27.1%,-2.6%,29.5%,10µM*,-46.4%
O=C(NC1CCS(=O)(=O)C1)C1CCCCN1S(=O)(=O)c1ccc(Cl)cc1 (centres undefined),-21.8%,2.8%,1.6%,18.2%,-16.3%,28.2µM*
COc1cccc(CNC(=O)c2cc3c(=O)n(Cc4cccnc4)ccc3nc2C)c1,.,16.6%,.,105.3%,-23.3%,19.8%[59 µM]
CCC1CCCCN1C(=O)COc1ccccc1NC(C)=O (centres undefined),-14.3%,-15.7%,.,14.5%,-12.4%,44.7µM*
CCOC(=O)c1sc2nc3c(SCC(=O)O)cc(C(=O)c4cc(F)ccc4O)cn3c(=O)c2c1C,?,35.5µM*,-21.7%,?,39.8µM*,79.4µM*
S=C(c1ccc2c(c1)OCO2)N1CCOCC1,-26.8%,-22.8%,.,-5.8%,2.7%,31.6µM*
COc1ccc(Cc2nc3ccccc3n2CC(=O)N/N=C/c2ccc(C)cc2O)cc1OC,1.1%,56.2µM*,-14.7%,18.8%,?,?
CN(Cc1ccon1)C(=O)CC1C(=O)NCCN1Cc1cccc(Oc2ccccc2)c1 (centres undefined),2.5%,?,-8.1%,34.1%,-27.0%,?
CCOc1ccc(NC(=O)C(C)n2c(=O)cc(-c3ccccc3)c3c(C)nn(C)c32)cc1 (centres undefined),.,-8.0%,.,15.3%,-12.7%,3.4%[59 µM]
CCOC(=O)C1=C(C)N(c2ccccc2)C(=O)/C1=C\c1ccc(O)c(OC)c1,6.31µM*,?,.,?,5.01µM*,3.16µM*
CCOC(=O)c1c(-c2ccc(C)o2)csc1NC(=O)CN1CCC(C(N)=O)CC1,31.6µM*,?,.,?,-16.6%,44.7µM*
CN1CCc2c(sc3nc(SCC(=O)N4CCOCC4)n(-c4ccc(Cl)cc4)c(=O)c23)C1,4.9%,?,.,5.0%,-25.0%,70.8µM*
O=C(Nc1cccc(NC(=O)c2cncc(Br)c2)c1)c1cncc(Br)c1,-11.9%,-3.8%,-1.8%,44.3%,-9.1%,44.7µM*
CC1C2CCC3C4CC=C5CC(N(C)C)CC[C@@]5(C)C4CC[C@@]32CN1C (some centres undefined),7.6%,.,.,.,.,10.6%[12.7 µM]
O=C(CNCC1CCCCC1)Nc1ccccc1N1CCCCC1,?,?,2.8%,-25.0%,-75.6%[57.1 µM],?
COc1ccccc1CNC(=O)CCC1N=C2c3ccccc3N=C(SCC(=O)Nc3ccc(N(C)C)cc3)N2C1=O (centres undefined),.,-36.3%,.,-15.9%,?,-43.2%[59 µM]
O=S(=O)(O)CC(S)CS (centres undefined),2.82µM*,.,.,.,.,-34.1%[2.33 µM]
C=CCn1c(Cc2cccc3ccccc23)n[nH]c1=S,4.6%,-23.8%,0.8%,-6.6%,50.1µM*,2.24µM*
SMILES,Sfp inh,BAZ2B block,L3MBTL1 block,HP1b binding inh,JMJD2A Tudor,G9a inh
Cc1cc(N2C(=O)c3ccccc3C2=O)no1,.,.,.,.,-10.9%,.
COC1/C=C/OC2(C)Oc3c(C)c(O)c4c(O)c(c(/C=N/N5CCN(C)CC5)c(O)c4c3C2=O)NC(=O)/C(C)=C/C=C/C(C)C(O)C(C)C(O)C(C)C(OC(C)=O)C1C (centres undefined),-30.0%,.,.,.,.,.
Cc1ccc2c(=O)cc(C(=O)Nc3nnc(CC(C)C)s3)oc2c1C,.,-1.8%,.,49.3%,-21.5%,-28.1%[59 µM]
O=c1[nH]c2cc(Cl)c(O)cc2o1,-8.4%,.,.,.,.,.
Cc1cccc(NC(=O)CSc2nnc(-c3cccs3)o2)c1,.,3.8%,.,34.8%,-15.9%,-4.5%[59 µM]
COc1ccc(C2COc3c(ccc(O)c3OC)C2)c(OC)c1O (centres undefined),-11.1%,.,.,.,.,-39.0%[2.33 µM]
O=Cc1c(-c2ccccc2)nc2ccccn12,21.7%,1.1%,8.8%,45.9%,-14.0%[11.4 µM],23.5%[59 µM]
O=C(NNC(=S)Nc1cccc(C(F)(F)F)c1)c1cccc(Cl)c1,1.0%,-27.9%,1.9%,?,-33.1%,?
O=C(N[C@@H](Cc1ccccc1)C(=O)CCl)OCc1ccccc1,.,4.1%,3.2%,54.8%,-9.0%,15µM*
O=c1[nH]c2cc3c(cc2cc1C(c1nnnn1CC1CCCO1)N1CCCCCC1)OCCO3 (centres undefined),1.0%,?,.,20.3%,-14.2%,11.2µM*
c1ccc2c(c1)NCCS2,89.1µM*,50.1µM*,-19.0%,-25.7%,50.1µM*,16.4%[0.501 µM]
COc1ccc(NC(=O)CN2CCN(CC(=O)Nc3ccccc3Cl)CC2)c(OC)c1,16.4%,-1.5%,.,29.5%,-12.3%,44.7µM*
CC(C)NC(=O)CSc1nc2ccccc2c(=O)n1Cc1ccc(C(=O)NC(C)C)cc1,.,1.2%,.,29.2%[57 µM],-0.3%,-4.2%[59 µM]
CCCN(CCC)C(=O)CSc1nnc2cc(C)c3ccccc3n12,.,-2.0%,.,24.5%,?,?
CCOC(=O)c1c(N)sc(C(N)=O)c1C,?,-4.5%,-5.6%,?,5.3%,?
Cc1ccc(N(Cc2cc(=O)[nH]c3ccccc23)C(=O)C(C)C)c(C)c1,-10.8%,24.3%,.,56.0%,-18.2%,?
Nc1ccc2c(c1)C/C(=C/c1ccco1)C2=O,-65.1%,?,28.2µM*,-15.4%,-33.3%,7.08µM*
CC1CCN(C(=O)c2cc(-c3ccc(Br)cc3)on2)CC1,.,-23.3%,.,18.6%,0.3%,-15.6%[59 µM]
CCOC(=O)c1nc(Nc2cccc(C)c2)c2ccccc2n1,15.0%,6.6%,35.1%,4.6%,50.1µM*!,10.0%
CCOC(=O)c1c(NC(=O)C2CCCO2)sc(C(N)=O)c1C (centres undefined),-0.5%,-33.0%,3.8%,20.8%,-14.4%,?
S=c1[nH]nc(-c2ccncc2)n1/N=C/c1cn(-c2ccccc2)nc1-c1ccccc1,14.4%,21.1%,-7.0%,64.6%,-18.3%,?
CCCCCSc1nc2sc3c(c2c(=O)n1-c1ccccc1)CCN(C(C)=O)C3,.,-16.6%,.,2.6%,-27.3%,?
COC(=O)c1cc(=O)n(CCc2ccccc2F)c(=Nc2ccc(F)c(Cl)c2)s1,2.9%,?,.,3.0%,?,39.8µM*
